Most compounds without a hit are left out; they make up all but 6.5% or so of the library.
VACV Venus inh: vaccinia inhibition (Venus reporter). Vaccinia virus Venus reporter expression, fluorescence. Potency, µM (doses to about 36.5 µM), inactives show at the top dose activity change, negative = inhibition, hits mostly inhibitors. 330,000 compounds, 0.46% hits. AID 720580; calls by dose curve; tested in A549 cells; also: potency is read from the fitted curve at half-maximal effect; nearly all actives have a fitted effect of over 30% in size
VACV mCherry inh: vaccinia inhibition (mCherry reporter) | 310,000 compounds, 0.63% hits | Vaccinia virus mCherry reporter infection, fluorescence | Potency, µM (top dose mostly 36.5 µM), for the others: at the highest dose activity change, negative = inhibition, most hits filed as inhibitors; calls by dose curve; tested in A549 cells; also: potency is read from the fitted curve at half-maximal effect; nearly all actives have a fitted effect of over 35% in size
Marburg entry inh: Marburg virus entry inhibition. Marburg virus pseudotyped entry inhibition, cell reporter. Potency, µM (top dose mostly 37.8 µM), for the others: at the top dose activity change, negative = inhibition, actives largely listed as inhibitors. 300,000 compounds, 1.8% hits. AID 540276; calls by dose curve; tested in HEK293 cells; also: potency is read from the fitted curve at half-maximal effect
FMDV inh: blocks foot and mouth disease virus; FMDV antiviral cell-based qHTS; Potency, µM (titrated, usually from 57.9 µM), for inactives: at the highest dose activity change, negative = inhibition, most hits filed as inhibitors; 410,000 compounds, 1.2% hits; AID 1159524; calls by dose curve; tested in HEK293T cells; also: read-out not given here; potency is read from the fitted curve at half-maximal effect; nearly all actives have a fitted effect of over 45% in size
LASV entry inh: inhibitors of Lassa virus binding or cell entry; Lassa virus pseudotype entry inhibition, cell reporter; Potency, µM (highest dose often 37.9 µM), inactives show top-dose activity change, negative = inhibition, actives largely listed as inhibitors; 300,000 compounds, 1.2% hits; calls by dose curve; tested in HEK293 cells; also: potency is read from the fitted curve at half-maximal effect; nearly all actives have a fitted effect of over 50% in size
HCMV inh: human cytomegalovirus inhibition; HFF cells, HCMV-luciferase reporter, 72 h; active compounds read low; activity change, negative = inhibition, % at 57.5 µM; 410,000 compounds, 4.5% hits; AID 1259415; in the data active = activity change below about -60%; inconclusive = no clear call, values can overlap the other calls; inactive = above about -39%
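Luciferase read-out from HCMV-luciferase-infected HFFs (MOI 1 PFU/cell) 72 h post infection at 37C; compounds added after 16 h cell attachment; activity normalized between buffer-only basal and Salinomycin (10uM) inhibitor controls.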
* hit, by the source's call; [ ] = remark or other dose. % is scaled to controls: 0 for no effect and ±100 for the full control effect.

`CC1NC(=O)NC1CCCCCC(=O)Nc1ccc(F)cc1` (stereo not given) gave VACV Venus inh -16%, VACV mCherry inh -2%, Marburg entry inh inconclusive, FMDV inh -3%, LASV entry inh 1% and HCMV inh 23.
CCN(CC)S(=O)(=O)c1ccc(NC(=O)CC(NC(C)=O)c2ccccc2)cc1 (stereo not given) was read as VACV Venus inh -14%, VACV mCherry inh -9%, Marburg entry inh -1%[46.1 µM], FMDV inh 14%, LASV entry inh 5% and HCMV inh -81*.
Screening CCOC(=O)N1CCN(CC(O)COCCC23CC4CC(CC(C4)C2)C3)CC1 (stereo not given) returned VACV Venus inh -3%, Marburg entry inh inconclusive, FMDV inh inconclusive, LASV entry inh -18% and HCMV inh -62*.
Screening Cc1ccccc1OCC(=O)NCC(=O)OC(c1ccccc1)c1ccccc1 returned VACV Venus inh -15% and VACV mCherry inh inactive.
Screening COc1cc(F)ccc1-c1csc(C(NC(C)=O)c2ccccc2)n1 (stereo not given) returned VACV Venus inh -21%, VACV mCherry inh inactive, FMDV inh -23% and HCMV inh 38.
Cc1oc(-c2ccccc2NC(=O)C2CCC2)nc1CNC(=O)c1c(F)ccc(F)c1F was read as VACV Venus inh 9%, VACV mCherry inh -11% and FMDV inh -8%.
COc1ccc(NS(=O)(=O)c2cccc(C(=O)N/N=C/c3ccc4c(c3)OCCO4)c2)cc1 was read as VACV Venus inh -9%, VACV mCherry inh inactive, Marburg entry inh inconclusive, FMDV inh -3%, LASV entry inh 27%[46.1 µM] and HCMV inh 0.
COc1ccc(/C=C2/SC(=S)N(CCCC(=O)N3CCN(C)CC3)C2=O)cc1 was read as VACV Venus inh inconclusive, VACV mCherry inh inconclusive, Marburg entry inh inconclusive, FMDV inh 13%, LASV entry inh -11% and HCMV inh -100*.
Screening O=C(CNc1cccc2ccccc12)N/N=C/c1ccc[nH]1 returned VACV Venus inh inconclusive, VACV mCherry inh inconclusive, Marburg entry inh inconclusive, FMDV inh -7%, LASV entry inh inconclusive and HCMV inh -68*.
Screening Cc1ccc(S(=O)(=O)N/N=C\c2ccccc2OCc2ccccc2)cc1 returned VACV Venus inh inconclusive, VACV mCherry inh -27%, Marburg entry inh inconclusive, LASV entry inh inconclusive and HCMV inh -74*.
Screening Cc1sc2ccccc2[n+]1C returned VACV Venus inh 1% and VACV mCherry inh -15%.
`CCOC(=O)c1cnc(Nc2nc3ccccc3o2)nc1C` gave Marburg entry inh 4.1µM*, FMDV inh inconclusive, LASV entry inh 1.3µM* and HCMV inh -33.
N#Cc1cccc(-c2nccc(-n3ccnc3)n2)c1 was read as FMDV inh -7%.
Screening CC1(C)C(=O)NC2=C1C(=O)C(=O)c1ccccc12 returned FMDV inh 14µM*.
COc1cccc2sc(N(Cc3cccnc3)C(=O)C3CCCCC3)nc12 was read as VACV Venus inh -4%, VACV mCherry inh -4%, FMDV inh -7%, LASV entry inh inconclusive and HCMV inh -32.
O=[N+]([O-])c1ccc(Sc2nnnn2-c2ccccc2)c(Cl)c1 was read as Marburg entry inh -26%, FMDV inh inconclusive, LASV entry inh -3% and HCMV inh -73*.
Screening CC(C)(C)[S+](=O)([O-])/C(C#N)=C/NC1=NCCCC1 returned Marburg entry inh -11%[46.1 µM].
For COC(=O)C1CCN(S(=O)(=O)c2ccc(N3CCCCS3(=O)=O)cc2)CC1 the results were VACV Venus inh -13%, VACV mCherry inh -8%, FMDV inh -25%, LASV entry inh inconclusive and HCMV inh -13.
Cn1nnnc1SCC(=O)Nc1cccc([N+](=O)[O-])c1 was read as VACV Venus inh -5%, VACV mCherry inh inactive, Marburg entry inh 8%[46.1 µM], FMDV inh -2%, LASV entry inh 12% and HCMV inh -68*.

Screening data deposited in PubChem by National Center for Advancing Translational Sciences (NCATS).
